Bioassay records: PubChem BioAssay, National Center for Advancing Translational Sciences (NCATS)
RORg inh = qHTS for inhibitors of ROR gamma transcriptional activity. Potency, µM (series often up to 53.6 µM), inactives show at the top dose activity change, negative = inhibition, usual class: inhibitors. Drosophila S2 Gal4-RORgamma UAS-luciferase reporter, 20 h. hit rate 5.4% among 310,000. AID 2551, 2010. Nuclear receptor ROR-gamma (Mus musculus), P51450; note: potency is the fitted concentration of half-maximal effect; nearly all actives have a fitted effect of over 60% in size
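Using a luciferase readout, inhibitors were identified by reduced reporter activity in Drosophila cells coexpressing a copper-inducible Gal4–ROR gamma fusion and UAS-driven Photinus luciferase, incubated 20 hr after 700 uM copper sulfate.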
PKM2 activator = qHTS Assay for Activators of Human Muscle isoform 2 Pyruvate Kinase; AID 1631, 2009; Pyruvate kinase PKM (Homo sapiens), P14618; purified PKM2, Kinase-Glo ATP luminescence, activation; response scale: 0% is enzyme alone, no compound; hit rate 0.34% among 260,000; Potency, µM (doses to about 57.5 µM), for the others: at the top dose activation, actives largely listed as activators; note: potency is the fitted concentration of half-maximal effect; nearly all actives have a fitted effect of over 55% in size
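ATP formation by purified human PK-M2, quantified via coupled luciferase luminescence after 1 h at room temperature with 0.1 mM ADP and 0.5 mM PEP final.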
CtBP-E1A blk = qHTS Assay for Inhibitors of the CtBP/E1A Interaction; CtBP / adenovirus E1A interaction (AlphaScreen); AlphaScreen GST-E1A/His-CtBP binding, 1536-well; hits give low values; activity change, % (test concentration not listed); hit rate 0.49% among 340,000; AID 651724, 2012; in the data active = activity change below about -65%; inconclusive = mostly about -30% to -63%
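In 5 uL wells, 23 nL compound meets equimolar GST-E1A and His-CtBP (5X stock 125 nM each) for 2 h, 37 °C. Beads (5X, 50 ug/mL) then 1 h, 37 °C, dark.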
VP16 counter = VP16 counterscreen qHTS for inhibitors of ROR gamma transcriptional activity. Potency, µM (highest dose often 53.6 µM), inactives show at the highest dose activity, negative = inhibition, most hits filed as inhibitors. AID 2546, 2010. Drosophila S2 Gal4-VP16 UAS-luciferase, luminescence, 20 h. hit rate 3.5% among 310,000;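 note: Gal4-VP16 expression switched on by copper sulfate through the metallothionein promoter; potency is the fitted concentration of half-maximal effect; nearly all actives have a fitted effect of over 50% in size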
Six1-Eya2 blk = qHTS Assay for Inhibitors of the Six1/Eya2 Interaction. activity change, % (test concentration not listed). AlphaScreen GST-Six1/His-Eya2 binding, biochemical; hits give low values. AID 651725, 2012. Homeobox protein SIX1 (Homo sapiens) + Protein phosphatase EYA2 (Homo sapiens), …. hit rate 0.56% among 360,000; in the data active = activity change below about -65%; inconclusive = mostly about -30% to -63%
Target sequence (O00167 whole entry, looked up): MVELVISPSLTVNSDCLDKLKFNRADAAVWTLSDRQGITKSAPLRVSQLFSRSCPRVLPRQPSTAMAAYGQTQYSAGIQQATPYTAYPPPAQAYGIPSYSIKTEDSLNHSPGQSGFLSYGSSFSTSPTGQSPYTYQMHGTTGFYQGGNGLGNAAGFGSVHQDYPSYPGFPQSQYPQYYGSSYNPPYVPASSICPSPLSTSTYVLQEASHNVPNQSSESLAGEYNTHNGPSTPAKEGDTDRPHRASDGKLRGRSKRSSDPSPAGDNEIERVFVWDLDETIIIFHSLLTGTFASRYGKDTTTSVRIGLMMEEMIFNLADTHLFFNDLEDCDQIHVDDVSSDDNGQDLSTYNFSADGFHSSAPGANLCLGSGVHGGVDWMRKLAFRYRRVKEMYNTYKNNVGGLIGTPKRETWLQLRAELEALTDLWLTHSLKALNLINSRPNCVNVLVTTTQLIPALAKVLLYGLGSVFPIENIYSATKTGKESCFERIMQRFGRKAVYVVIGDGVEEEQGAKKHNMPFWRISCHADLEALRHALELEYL
Target sequence (Q15475 whole entry, looked up): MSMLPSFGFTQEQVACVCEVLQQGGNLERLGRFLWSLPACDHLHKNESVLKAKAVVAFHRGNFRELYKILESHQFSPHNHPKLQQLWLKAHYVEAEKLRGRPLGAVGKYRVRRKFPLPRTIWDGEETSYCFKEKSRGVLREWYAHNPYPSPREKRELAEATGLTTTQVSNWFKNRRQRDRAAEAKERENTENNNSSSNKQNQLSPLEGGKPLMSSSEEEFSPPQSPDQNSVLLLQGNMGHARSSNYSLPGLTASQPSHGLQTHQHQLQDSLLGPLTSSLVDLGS
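Six1/Eya2 binding was read as AlphaScreen signal after compounds were pinned into GST-Six1 plus His-tagged Eya2 (5X stock 250/500 nM) in pH 8.0 Tris/NaCl/TCEP buffer, beads added, then incubated 1 h, 37 C, dark.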
An asterisk follows results filed as active; ? = inconclusive; . = not tested or not shown; [ ] = remark or other dose. Most compounds without a hit are left out; they make up all but 5.6% or so of the library. Unless noted, calls come from the whole dose curve; as a rule, active = well fitted curve in the direction sought with a large enough effect; inconclusive = small, poorly fitted or top-dose-only effect, or another doubt; inactive = no such curve, though single readings can be large; an effect the other way counts as inactive or inconclusive. % is set by controls: 0 for no effect and ±100 for the full control effect.

SMILES | RORg inh | PKM2 activator | CtBP-E1A blk | VP16 counter | Six1-Eya2 blk
Cc1cccc(C(=O)O/N=C(\N)c2ccccn2)c1 | 13µM* | -57% | 4 | 10µM* | 4
O=C(NCc1ccccc1F)C1CCCN(S(=O)(=O)N2CCOCC2)C1 (stereo not drawn) | -1% | . | 2 | 0% | 3
CC1CCN(C(=O)/C(=C\c2cccs2)NC(=O)c2ccccc2)CC1 | 2.8µM* | 3% | 0 | 18µM* | 7
CS(=O)(=O)N1CCN(c2ccccc2NC(=S)NC(=O)c2cccs2)CC1 | 11µM* | -1% | . | -19% | 0
COc1cccc(CN(C)C(=O)C(Cc2ccccc2)NC(=O)c2ccccc2)c1OC (stereo not drawn) | . | . | 1 | . | -3
COc1ccc2c(c1)C(=O)[C@@H](OC(=O)NCCOc1ccccc1)[C@H](c1ccc(OC)c(Br)c1)O2 | -26% | . | . | -1% | .
CN(C)CCN=Cc1c(O)n(-c2ccc(S(=O)(=O)N3CCOCC3)cc2)c(=O)c2ccccc12 | . | . | -3 | . | -7
CC1CCCN(C2=C(NS(=O)(=O)c3ccc(Br)cc3)C(=O)c3ccccc3C2=O)C1 (stereo not drawn) | -24% | -5% | ? | ? | -3
C=CCNC(=S)NNC(=O)c1cccc(Br)c1 | ? | -4% | 1 | ? | -1
CC(C)c1ccccc1-n1c(SCc2cc(=O)oc3ccc4ccccc4c23)nnc1-c1cccnc1 | ? | 8% | -3 | ? | -6
COc1ccccc1NC(=S)N(Cc1ccc(C)cc1)Cc1cccnc1 | 7.9µM* | 0% | 2 | 4%[10 µM] | -2
CCCC[C@@H]1CNC(=S)N1CCCC | 2.8µM* | 0% | 5 | 7.9µM* | 1
Cc1cccc(-n2c(-c3csc(C)c3)n[nH]c2=S)c1 | 4µM* | -9% | 6 | 8.9µM* | -2
CC(=O)Nc1ccc(NC(=O)CSc2ccc([N+](=O)[O-])cn2)cc1 | 16% | 14% | 5 | 5% | 1
CS(=O)(=O)c1ccc(Sc2nc3ccccc3s2)c([N+](=O)[O-])c1 | 11µM* | -4% | -7 | 10µM* | -1
CC(=O)NC(=S)Nc1ccccc1F | ? | -18% | . | ? | 7
NC(=O)COC(=O)CCCSc1nc2ccccc2s1 | 7.9µM* | 2% | 10 | 13µM* | 1
O=C(COc1cccc2cccnc12)NNC(=S)Nc1ccccc1 | 0.89µM* | 2% | . | -2% | .
O=C(Nc1nc2ccc(F)cc2s1)C1CCN(S(=O)(=O)c2cc([N+](=O)[O-])ccc2Cl)CC1 | ? | 1% | -7 | 5µM* | -26
CC(=O)Nc1sc(N/N=C/c2ccc(C)cc2)nc1-c1ccc(C)cc1 | ? | 7.1µM* | . | ? | -10
COc1ccc(OC)c(NC(=O)CSc2nn3c(=O)c(C)nnc3s2)c1 | -16% | -1% | -88* | -4% | ?
O=C(O)CN1C(=O)C(=O)N(Cc2ccc(C(F)(F)F)cc2)C1=O | 10% | . | 20 | -1% | 18
Clc1ccc(/C=N/Nc2ccccn2)cc1 | ? | -3% | 1 | ? | 1
Cc1c(NC(=O)C(C)OC(=O)/C=C/c2ccc(OC(F)F)cc2)c(=O)n(-c2ccccc2)n1C (stereo not drawn) | . | . | -2 | . | 2
COc1cccc(/C=N\NC(=O)C2C(=O)NCC2c2ccccc2)c1O (stereo not drawn) | 8.9µM* | 0% | -90* | ? | -86*
SMILES | RORg inh | PKM2 activator | CtBP-E1A blk | VP16 counter | Six1-Eya2 blk
CC(C)N1CCc2c(sc(NC(=O)c3ccc4ccccc4c3)c2C(N)=O)C1 | ? | -11% | 3 | ? | 1
CCOC(=O)c1nnc(-c2ccccc2)nc1Sc1c(Cl)cccc1Cl | -28% | -1% | -4 | 18µM* | 0
COc1ccc(C(=O)COC(=O)C2CC3CCCC(C2)C3=O)cc1Br (stereo not drawn) | . | . | 7 | . | -3
CSc1nc(=NC(C)=O)ss1 | 3.2µM* | -18% | 10 | -19% | -12
CC(=O)Nc1ccc(C(=O)N/N=C/C2CC3C=CC2C3)cc1 (stereo not drawn) | 4% | . | . | -7% | -5
CN(CCCC(=O)Nc1ccncc1)S(=O)(=O)c1ccc(Cl)cc1 | 25% | -11% | -2 | 16µM* | 1
O=C1/C(=C/c2ccccc2Cl)SC(=S)N1CCCC(=O)N(CCO)c1ccccc1 | 2.2µM* | 3% | -14 | ? | -20
CC(C)CNS(=O)(=O)c1ccc(Br)cc1N1CCC[C@@H]1CO | . | . | -1 | . | 3
COc1cc2cc(C)c(SCC(=O)N3CCN(C(=O)c4ccco4)CC3)nc2cc1OC | 1% | 18µM* | -4 | -3% | -11
O=C(CN1C(=O)NC2(CCCC2)C1=O)N1CCN(S(=O)(=O)c2cc(Cl)ccc2Cl)CC1 | . | . | -19 | . | -7
COc1ccc(/C=N/NC(=O)c2ccncc2)cc1CN1CCOCC1 | -16% | -2% | 3 | -1% | 6
C=CCSc1cc(C)nc2c(-c3ccccc3)cnn12 | 10µM* | 5% | . | ? | 6
S=c1[nH]nc(-c2ccccn2)n1/N=C/c1ccco1 | -24% | -4% | 0 | 0% | -74*
O=C(NCCN1CCOCC1)c1cccc(NS(=O)(=O)c2ccc(Br)cc2)c1 | . | . | -8 | . | 9
CCOc1ccc2nc(NC(=O)Cn3[nH]c(=O)c4ccccc4c3=O)sc2c1 | ? | 5% | . | -3% | -2
COc1ccc(CCNC(=O)C(=O)NCC2OCCN2S(=O)(=O)c2ccc(C)cc2)cc1OC (stereo not drawn) | 6% | -1% | 3 | 10µM* | 3
CC(C)Oc1ccc(C(=O)NC(=S)N2CCOCC2)cc1 | 3.5µM* | 0% | 2 | 1.3µM* | 8
COc1ccc(-c2csc(NC(=O)C3=COCCO3)n2)c(OC)c1 | . | . | -5 | . | -9
CC(C)N1CCN(C(=O)c2ccc([N+](=O)[O-])cc2)CC1 | . | . | . | . | -4
Cc1ccc(C(O)(C(=O)NNc2ccc3ccccc3n2)c2ccc(C)cc2)cc1 | 10µM* | 4% | 3 | 8.9µM* | 6
CC(C)c1ccc(C(C)NC(=S)NC2CCCCC2)cc1 (stereo not drawn) | 1.4µM* | 2% | -6 | 2.8µM* | -11
O=C(NNC1=Nc2ccccc2SC1)c1ccc(F)cc1 | ? | 1% | -15 | 3.5µM* | -17
COCCNC(=S)NC(=O)c1ccc(C(C)(C)C)cc1 | 2µM* | 0% | . | 11µM* | -7
Cc1ccc(-n2ncc3c(SCC(=O)NNC(=O)c4ccco4)ncnc32)cc1 | -23% | 0% | . | 30% | 12
